SARS PLpro yeast: inhibitors of SARS-CoV papain-like protease in yeast. AID 485353. S. cerevisiae expressing SARS-CoV PLpro, growth rescue. 330,000 tested, 0.19% active. Potency, µM (titrated, usually from 32.9 µM), most hits filed as activators; further: nearly all actives have a fitted effect of over 55% in size
CHX counter: counter-screen for Shiga toxin inhibitors: cycloheximide protein synthesis inhibition | cell reporter, cycloheximide protein synthesis inhibition counterscreen | max response, % | 300,000 tested, 12% active; in the data active means max response mostly above about 13%, no sharp cut-off; inactive means mostly below about 14%; further: read at 38.3 µM for the half of the compounds with a filed dose
Shiga inhibitor: inhibitors of Shiga toxin in Vero cells; Vero cells, Shiga toxin protein synthesis inhibition reporter; inhibition, % at 38.7 µM; 290,000 tested, 9.2% active; AID 2315; in the data active means inhibition mostly above about 28%, no sharp cut-off; inactive means mostly below about 43%
Pf growth 96h: P. falciparum growth inhibition at 96 hour, primary screen for plastid delayed-death inhibitors; 320,000 tested, 6.9% active; P. falciparum luciferase reporter growth, 96 h; Potency, µM (doses to about 28.7 µM), most hits filed as inhibitors; AID 504834; active means well fitted inhibition curve with a large enough effect; inconclusive means small, poorly fitted or top-dose-only effect, or another doubt; inactive means no such curve, though single readings can be large or run the other way
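P. falciparum expressing integrated firefly luciferase grown in erythrocytes (2% hematocrit, 0.05% parasitemia final) with compounds for 96 hours at 37 C, 5% CO2. Growth inhibition read as loss of luminescence after adding luciferase detection reagent.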
NS1 inh: blocks influenza NS1 protein function | Potency, µM (doses to about 46.1 µM) | 270,000 tested, 0.4% active; further: actives are rising curves; nearly all actives have a fitted effect of over 50% in size
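OD600 was taken as the measure of yeast growth restored by compound in an NS1-expressing S. cerevisiae strain. Cells had been washed out of glucose medium and diluted 1:100 into galactose -URA medium, pH 6.0.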
Pf growth 48h: P. falciparum growth inhibition at 48 hours (one generation) | P. falciparum luciferase growth in erythrocytes, 48 h | 310,000 tested, 5.9% active | Potency, µM (series often up to 28.7 µM), hits mostly inhibitors; active means well fitted inhibition curve with a large enough effect; inconclusive means small, poorly fitted or top-dose-only effect, or another doubt; inactive means no such curve, though single readings can be large or run the other way
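Luciferase-expressing parasites in RBCs, 2% Hct / 0.1% parasitemia final; RPMI 1640 + 0.5% Albumax; 37 C, 5% CO2, one generation; luminescence read-out, lower signal = inhibition.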
Numbers stand for hits; i = inactive; ? = inconclusive; nt = not tested or not shown; [ ] = another dose, or the depositor's remark. The list is not random: actives were taken first. Their share in the collection is about 21%. Unless noted, the call rests on the fitted dose curve.

SMILES	SARS PLpro yeast	CHX counter	Shiga inhibitor	Pf growth 96h	NS1 inh	Pf growth 48h
Cc1ccc(NC(=O)COC(=O)CCC(=O)c2cccs2)c(C)c1	i	i	i	i	nt	i
CCCn1nc(C(=O)NNC(=O)C2CSC3(C)CCC(=O)N23)c2ccccc2c1=O (stereo not drawn)	i	nt	nt	i	nt	?
N/C(=N\OC(=O)c1ccc2ccccc2c1)c1ccccn1	?	i	i	i	nt	i
C/C=C/c1cc(CN2CCN(c3ccccc3)CC2)c(O)c(OC)c1	i	i	i	1.65µM	nt	1.31µM
O=[N+]([O-])c1cccnc1SCc1c(F)cccc1Cl	i	i	i	?	i	13µM
COC(=O)C1=C(c2ccc(F)cc2OCc2ccccc2)C[C@@H]2CC[C@H]1N2C(=O)NCCNC(C)=O	i	nt	nt	?	nt	?
C[n+]1c(-c2ccccc2)cc(-c2ccc(Cl)cc2)cc1-c1ccccc1	i	i	i	?	i	1.7µM
O=C(O)/C=C/c1cn(-c2ncc(C(F)(F)F)cc2Cl)c2ccccc12	i	i	i	i	i	?
N#Cc1ccc(CSc2nnc(-c3c[nH]c4ccccc34)n2-c2ccccc2)cc1	i	i	i	?	i	?
COC(=O)C1=C(C)N(Cc2ccccc2)C(=S)N[C@H]1c1cccc(C(F)(F)F)c1	i	19.3	27.5	i	i	?
COc1ccc(C(c2nnnn2Cc2ccc(F)cc2)N2CCN(c3ccc(OC)cc3)CC2)cc1 (stereo not drawn)	i	i	i	i	i	10µM
S=c1[nH]nc(COc2ccccc2)n1/N=C/c1c(Cl)cccc1Cl	i	i	i	i	i	nt
Cc1ccc(CN2C(=O)C(C)Nc3ncnc(N4CCN(c5ccccn5)CC4)c32)cc1 (stereo not drawn)	i	nt	nt	12µM	nt	12µM
Fc1cccc(Cl)c1CSc1ncn[nH]1	i	i	i	nt	i	i
COC(=O)N/N=C/c1cc(Cl)cc(Cl)c1OCc1ccccc1	i	i	i	i	i	i
CCc1ccc(/C=C/C(=O)C2C(=O)c3ccccc3C2=O)cc1	i	i	i	0.93µM	i	0.93µM
C=C(C)CSc1nc2ccccc2[nH]1	i	28.6	59.5	i	i	i
CN1CCN(C(=O)c2cc(-c3ccco3)on2)CC1	i	15	i	i	i	i
CC[C@@]1(c2ccccc2OC)C(=O)N(C(=O)OC)N1C(=O)OC	i	25	24	?	i	i
CCCCCN(C(=O)CCC(=O)OCC(=O)Nc1cccc(CC)c1)c1c(N)n(CCCC)c(=O)[nH]c1=O	i	nt	nt	i	nt	i
CCOc1cc(CN2CCN(c3ncccn3)CC2)ccc1OC	i	i	i	?	?	?
c1ccc(-c2cc(-c3ccccc3)[n+](-c3ccccc3)c(-c3ccccc3)c2)cc1	i	i	i	0.37µM	i	0.29µM
Cc1ccc(N2CCN(S(=O)(=O)N3CCOCC3)CC2)cc1C	i	i	i	i	nt	i
COC(=O)C1=C(c2ccccc2OCc2ccccc2)C[C@@H]2CC[C@H]1N2C(=O)NC1CCN(Cc2ccccc2)CC1	i	nt	nt	?	nt	13µM
Cc1ccc(C)c(NC(=O)C2CCN(C(=O)c3cccs3)CC2)c1	i	i	i	?	i	i
SMILES	SARS PLpro yeast	CHX counter	Shiga inhibitor	Pf growth 96h	NS1 inh	Pf growth 48h
O=C(C/C=N/OCc1ccc(Cl)cc1)c1cnc(-c2ccccc2)s1	i	i	i	i	i	i
CCSc1nc(-c2ccc(OC)cc2)n(-c2nc3ccccc3s2)n1	i	17	i	i	i	?
O=C(NCc1ccccn1)C(=O)NCC1OCCN1S(=O)(=O)c1ccc(Cl)cc1 (stereo not drawn)	i	i	i	i	i	i
CCCS(=O)(=O)c1nc(S(=O)(=O)c2ccc(C)cc2)c(N2CC(C)OC(C)C2)s1 (stereo not drawn)	i	i	i	i	i	?
NC(=O)CSc1nnnn1-c1ccccc1Cl	i	i	i	?	i	i
Cc1nn2c(-c3cccc(NC(=O)CSc4nc5ccccc5o4)c3)nnc2c2ccccc12	i	14	i	i	i	?
Cc1cc(C(=O)NCCN2C(=O)S/C(=C\c3cccs3)C2=O)ccc1[N+](=O)[O-]	i	i	i	i	i	i
COc1cc(CN2CCN(C(c3ccccc3)c3ccccc3)CC2)cc(OC)c1OC	i	i	i	4.7µM	i	?
COc1ccc(S(=O)(=O)N2CCCCCC2)cc1NC(=O)CN1C(=O)NC(C)(c2ccccc2)C1=O (stereo not drawn)	i	nt	nt	4.15µM	nt	9.28µM
COc1ccc(C(=O)Nc2cc(C(F)(F)F)ccc2-n2cnc3ccccc32)cc1	i	i	i	?	i	?
O=c1ccc2[n+]([O-])c3ccc(O)cc3oc-2c1	i	i	i	4.7µM	i	1.9µM
COc1cccc(NC(=O)CN2CC(c3ccccc3)CC2=O)c1 (stereo not drawn)	?	i	i	i	i	nt
O=C(Cc1ccc(Cl)cc1)OCc1nnc(-c2ccccc2)o1	i	i	i	i	i	i
CC(=O)c1ccc(N2CCN(C(=O)c3ccc(NC(=O)C4CCCO4)cc3)CC2)cc1 (stereo not drawn)	i	14.2	i	i	i	?
O=c1c2ccccc2nnn1CSc1ncnc2ccccc12	i	i	i	?	i	i
CC(CN1CCOCC1)OC(=O)c1ccc2c(c1)OCCO2 (stereo not drawn)	i	60.5	65.9	i	i	i
COc1ccc(NC(C)=O)cc1NC(=O)C1CCCN1C(=O)c1cccs1 (stereo not drawn)	i	nt	nt	i	nt	i
COc1ccc(C(c2nnnn2Cc2cccs2)N2CCN(c3ccc(F)cc3)CC2)cc1OC (stereo not drawn)	i	i	i	13µM	i	5.9µM
CC(=O)C[C@H](O)CC(=O)[C@H]1OC(=O)CC/C=C\Cc2ccccc21	i	nt	nt	i	nt	i
CCc1cccc2c(C(=S)N3CCCC3)c[nH]c12	i	15	i	i	i	i
Cc1ccc(C(=O)NNC(=O)CSc2n[nH]c(-c3cccnc3)n2)cc1	i	i	i	i	i	i
S=C(Nc1ccccc1)N1CCOCCOCCN(C(=S)Nc2ccccc2)CCOCCOCC1	i	i	i	?	i	?
O=C(NCCc1ccc(Cl)cc1)C12CC3CC(CC(O)(C3)C1)C2	i	19.3	i	i	i	i
OCCNc1nc2ccccc2n1CCN1CCCCC1	i	i	i	i	i	i
CC(=O)c1ccc(NC(=O)NCc2ccc(F)cc2)cc1	i	14	i	i	i	i[5.75 µM]
CCOC(=O)C1(Cc2ccc(OC)cc2)CCN(C(=O)[C@@H]2CCCN2C(C)=O)CC1	i	i	i	i	i	i
C=CCN1CCN(C(=O)CCc2ccccc2)CC1	i	i	i	i	i	i
CSc1ccc(NC(=O)NCc2ccccc2)cc1	i	44	91	i	i	i
c1coc(Cn2c(-c3ccco3)nc3ccccc32)c1	i	17	45	i[5.75 µM]	i	i
COc1ccc(C2/C=C\[C@H](O[Si](C)(C)C(C)(C)C)[C@H](C(C)C)CC(=O)N2Cc2ccccc2)cc1 (stereo partly drawn)	nt	i	i	nt	nt	nt

Screening data (PubChem BioAssay)
